# Assay results reported in PubChem BioAssay (NCATS).
# Results filed as inconclusive are left out. The source made the active and inactive calls. Calls follow the shape of the dose curve; as a rule, active = well fitted inhibition curve with a large enough effect; inconclusive = small, poorly fitted or top-dose-only effect; inactive = flat fitted curve, though single readings scatter.
# Biological target: Luciferin 4-monooxygenase (Photinus pyralis) (UniProt P08659)
# Assay: Biochemical firefly luciferase enzyme assay for NPC (AID 624030);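 also: purified P. pyralis luciferase at 10 nM with luciferin and ATP substrate; 0% = DMSO and -100% = full luciferase inhibition by PTC124 control; nearly all actives have a fitted effect of over 70% in size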
# Details: purified P. pyralis luciferase, luminescence, 5 min; series mostly up to 58.6 µM; activity change, negative = inhibition: at the top concentration
# Summary of the method: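 Purified P. pyralis luciferase at 10 nM in 50 mM Tris Acetate (final), luminescence read within 5 minutes of enzyme addition to compounds. Activity normalised to PTC124 versus DMSO; concentration-response curves classed by r2, magnitude and activity.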
# Sequence of Luciferin 4-monooxygenase (Photinus pyralis) (P08659 whole entry, looked up): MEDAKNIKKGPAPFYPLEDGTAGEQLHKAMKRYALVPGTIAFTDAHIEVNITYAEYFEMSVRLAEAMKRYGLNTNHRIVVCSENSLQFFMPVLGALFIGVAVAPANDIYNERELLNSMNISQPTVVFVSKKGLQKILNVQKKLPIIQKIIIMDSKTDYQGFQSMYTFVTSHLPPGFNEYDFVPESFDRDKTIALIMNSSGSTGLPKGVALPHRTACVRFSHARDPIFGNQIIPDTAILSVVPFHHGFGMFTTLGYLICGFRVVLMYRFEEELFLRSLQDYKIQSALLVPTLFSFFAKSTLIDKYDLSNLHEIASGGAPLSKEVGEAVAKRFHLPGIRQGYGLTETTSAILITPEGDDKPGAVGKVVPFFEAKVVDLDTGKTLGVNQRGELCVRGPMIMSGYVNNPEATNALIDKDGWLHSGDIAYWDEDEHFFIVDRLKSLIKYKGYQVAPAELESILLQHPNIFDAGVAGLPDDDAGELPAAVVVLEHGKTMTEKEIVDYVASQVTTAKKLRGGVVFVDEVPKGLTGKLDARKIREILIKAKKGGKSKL
SMILES,"activity change, negative = inhibition",Potency
CN[C@H](CC(C)C)C(=O)N[C@H]1C(=O)N[C@@H](CC(N)=O)C(=O)N[C@H]2C(=O)N[C@H]3C(=O)N[C@H](C(=O)N[C@H](C(=O)O)c4cc(O)cc(O)c4-c4cc3ccc4O)[C@H](O)c3ccc(c(Cl)c3)Oc3cc2cc(c3O[C@@H]2OC(CO)[C@@H](O)[C@H](O)[C@H]2O[C@H]2C[C@](C)(N)[C@H](O)[C@H](C)O2)Oc2ccc(cc2Cl)[C@H]1O (stereo not given in full),-5.7% (inactive),–
CC(=O)O[C@]1(C(=O)CO)[C@@H](C)C[C@H]2[C@@H]3CCC4=CC(=O)C=C[C@]4(C)[C@@]3(F)[C@@H](O)C[C@]21C,0.331% (inactive),–
CC(C)=CCC/C(C)=C\CC/C(C)=C\CC/C(C)=C\CC1=C(C)C(=O)c2ccccc2C1=O,-5.07% (inactive),–
C[N+]1(C)CCN(C[C@@](O)(c2ccccc2)C2CCCCC2)CC1,-1.92% (inactive),–
OCC1OC(OC2C(CO)OC(OC3C(CO)OC(O)C(O)C3O)C(O)C2O)C(O)C(O)C1O (stereo not given),-1.03% (inactive),–
O=S(=O)(O)OCC1OC(COS(=O)(=O)O)(C2(OS(=O)(=O)O)OC(CO)C(OS(=O)(=O)O)C(OS(=O)(=O)O)C2OS(=O)(=O)O)C(OS(=O)(=O)O)C1OS(=O)(=O)O (stereo not given),-0.087% (inactive),–
CCCCC(=O)OCC(=O)[C@H]1[C@H](C)C[C@@H]2[C@@H]3C[C@@H](F)C4=CC(=O)C=C[C@]4(C)[C@@]3(F)[C@@H](O)C[C@@]21C,-2.37% (inactive),–
C#CC1(OC(C)=O)CCC2C3CCC4=CC(OC(C)=O)CCC4C3CCC21C (stereo not given),-5.11% (inactive),–
O=P(O)(O)OC[C@@H](O)CO,-6.86% (inactive),–
CCCCCCC(O)C/C=C\CCCCCCCC(=O)O (stereo not given),-13.6% (inactive),–
O=C(CO)NCCCOc1cccc(CN2CCCCC2)c1,1.63% (inactive),–
CS(=O)(=O)NC(=O)CCC/C=C\C[C@H]1C(=O)C[C@@H](O)[C@@H]1/C=C/[C@@H](O)COc1ccccc1,-3.59% (inactive),–
CN(Cc1ccc(C(C)(C)C)cc1)c1cccc2ccccc12,-0.503% (inactive),–
c1ccc(C(OC2CCCN(CCc3ccc4c(c3)OCO4)C2)c2ccccc2)cc1 (stereo not given),0.0642% (inactive),–
CC(CN1CCOCC1)C(Cc1ccccc1)(Cc1ccccc1)C(=O)N1CCCC1 (stereo not given),3.31% [at 123 µM] (inactive),–
O=C(CO)[C@@H](O)C(O)[C@@H](O)CO (stereo not given in full),-1.76% (inactive),–
CCC(=O)OC1CCC2C3CCc4cc(O)ccc4C3CCC12C (stereo not given),-8.38% (inactive),–
C=C1/C(=C\C=C2/CCC[C@@]3(C)[C@@H]([C@H](C)OCCC(C)(C)O)CC[C@@H]23)C[C@@H](O)C[C@@H]1O,-8.86% (inactive),–
OCC1(O)OC[C@@H](O)[C@H](O)[C@@H]1O (stereo not given in full),-0.233% (inactive),–
Cc1ccccc1C(=O)N1CC/C(=N/OS(=O)(=O)O)c2ccc(Cl)cc21,-7.44% (inactive),–

SMILES,"activity change, negative = inhibition",Potency
COc1cc2c(cc1OC)[C@@H](Cc1cc(OC)c(OC)c(OC)c1)[N@+](C)(CCCOC(=O)CC/C=C/CCC(=O)OCCC[N@+]1(C)CCc3cc(OC)c(OC)cc3[C@H]1Cc1cc(OC)c(OC)c(OC)c1)CC2,4.86% (inactive),–
[2H]c1c([2H])c([2H])c2c([nH]c(=S)n2C2CCN(CCCC(=O)c3ccc(F)cc3)CC2)c1[2H],-10.2% (inactive),–
COCC1=C(C(=O)OC(C)OC(=O)OC(C)C)N2C(=O)C(NC(=O)/C(=N/OC)c3csc(N)n3)[C@H]2SC1 (stereo not given in full),-5.44% (inactive),–
C=C1C[C@@H]2[C@H]3CCC4=CC(=O)C=C[C@]4(C)[C@@]3(F)[C@@H](O)C[C@]2(C)[C@]1(O)C(=O)COC(C)=O,-0.679% (inactive),–
CCCCCCC(=O)O[C@@H]1CC[C@H]2[C@@H]3CCc4cc(O)ccc4[C@H]3CC[C@]12C,-0.804% (inactive),–
CC(=O)O[C@H]1CC[C@@]2(C)C(=CCC3C2CC[C@]2(C)C(c4cccnc4)=CCC32)C1 (stereo not given in full),2.55% (inactive),–
CCCC(=O)O[C@]1(C(=O)COC(=O)CC)[C@@H](C)C[C@H]2[C@@H]3CCC4=CC(=O)C=C[C@@]4(C)[C@@]3(F)[C@H](O)C[C@@]21C,-3.09% (inactive),–
CCCCCCCCCCCCCCCC(=O)O[C@@H]1CC(C)=C(\C=C/C(C)=C\C=C/C(C)=C\C=C\C=C(C)\C=C\C=C(C)\C=C\C2=C(C)C[C@@H](OC(=O)CCCCCCCCCCCCCCC)CC2(C)C)C(C)(C)C1,-3.65% (inactive),–
CC1(C)S[C@@H]2[C@H](NC(=O)[C@H](N)c3ccccc3)C(=O)N2[C@@H]1C(=O)OCOC(=O)[C@@H]1N2C(=O)C[C@@H]2S(O)(O)C1(C)C,-4.12% (inactive),–
CC[C@H]1OC(=O)C[C@@H](O)[C@H](C)[C@@H](O[C@@H]2O[C@H](C)C[C@H](N(C)C)[C@@H]2O)[C@@H](CC=O)C[C@@H](C)C(=O)/C=C\[C@]2(C)O[C@H]2[C@@H]1C,0.104% (inactive),–
CCC[C@H]1C[C@H](C(=O)NC(C(C)Cl)C2O[C@@H](SC)C(OP(=O)(O)O)[C@@H](O)[C@@H]2O)N(C)C1 (stereo not given in full),-0.944% (inactive),–
Cc1nc2n(c(=O)c1CCN1CCC(c3noc4cc(F)ccc34)CC1)CCC[C@@H]2O,-0.576% (inactive),–
CC(=O)OC1CCC2(C)C(=CCC3C2CCC2(C)C(C(C)=O)CCC32)C1 (stereo not given),0.644% (inactive),–
NCCCCC(NC(=O)C1CCCN1C(=O)C1CSSCC(N)C(=O)NC(Cc2ccc(O)cc2)C(=O)NC(Cc2ccccc2)C(=O)NC(CCC(N)=O)C(=O)NC(CC(N)=O)C(=O)N1)C(=O)NCC(N)=O (stereo not given),–,inactive
c1cnc2cc3c(cc2n1)[C@@H]1CNC[C@@H]3C1,1.04% (inactive),–
CC(=O)OCC(=O)[C@@]1(O)[C@H](C)C[C@H]2C3C[C@H](F)C4=CC(=O)C=CC4(C)C3[C@@H](O)CC21C (stereo not given in full),0.599% (inactive),–
C#C[C@@]1(OC(C)=O)CC[C@H]2[C@@H]3CCC4=CC(=O)CC[C@@H]4[C@H]3CC[C@@]21C,0.854% (inactive),–
CN1C2CCC1CC(NC(=O)n1c(=O)[nH]c3ccccc31)C2 (stereo not given),-1.13% (inactive),–
O=C(CO)C(O)C(O)C(O)CO (stereo not given),2.01% (inactive),–
Cc1cccc(C)c1N(CCCc1cccnc1)C(=O)[C@@H](C)N,0.23% (inactive),–
